Only some compounds are listed: those with a hit (about 2.8% of all), similar ones and a draw of the others.
HepG2 tox-1: qHTS for Inhibitors of TGF-b: Cytotox Counterscreen; AID 588856, 2011; HepG2 CAGA-GFP viability, ATP luminescence, 18 h; Potency, µM (top dose mostly 46.1 µM), for the others: at the highest dose activity change, negative = cytotoxicity, actives largely listed as cytotoxic; 410,000 compounds, 0.76% hits
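HepG2 CAGA-GFP cells (1000/well, DMEM with 1% FBS) received compound, then TGF-beta at 500 pg/mL final, and were incubated 18 hours at 37 degrees C. Viability was read by CellTiter-Glo luminescence. Media-only wells were set as complete cell-killing and DMSO as no toxicity.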
TGFb inhibitor: qHTS for Inhibitors of TGF-b; Potency, µM (top dose mostly 46.1 µM), inactives show at the highest dose activity, negative = inhibition, actives largely listed as inhibitors; 410,000 compounds, 1.2% hits; HepG2 CAGA-GFP TGF-b/SMAD3 reporter, GFP fluorescence, 18 h; TGF-beta stimulated, 500 pg/mL final; AID 588855, 2011; further: on the % scale 0 is the no-effect control and ±100 the full control effect; nearly all actives have a fitted effect of over 65% in size
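Using HEPG2 CAGA-GFP reporter cells at 1000 cells/well, we pinned test compounds, stimulated with recombinant TGF-beta (500 pg/mL final) and measured total well GFP after 18 h.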
HTT ATP protect: qHTS Multiplex Assay to Identify Dual Action Probes in a Cell Model of Huntington: Cytoprotection (ATP). PC12 HTT-Q103 induced, cytoprotection, ATP luminescence, 40 h. Potency, µM (titrated, usually from 56.4 µM), for inactives: cytoprotection (ATP increase), usual class: activators. 230,000 compounds, 0.14% hits; further: % of control where 0% means no effect; nearly all actives have a fitted effect of over 45% in size
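ATP quantification (ATPlite) reports survival of PC12 cells in which tebufenozide, 100 nM final, switches on Htt exon 1 with 103 glutamines linked to GFP; compounds are titrated.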
ATXN2 expr inh: Primary qHTS for Inhibitors of ATXN expression; Potency, µM (series often up to 57 µM), for the others: top-dose activity change, negative = inhibition, hits mostly inhibitors; 360,000 compounds, 0.72% hits; HEK-293 ATXN2-luciferase reporter, luminescence, 24 h; further: on the % scale 0 is the no-effect control and ±100 the full control effect; nearly all actives have a fitted effect of over 55% in size
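ATXN2-luciferase reporter cells (luciferase flanked by upstream and downstream ATXN2 gene portions) were treated 24 h at 37 °C with compounds at up to 57 uM. SteadyGlo luminescence gave expression; GF-AFC fluorescence gave viability.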
HttQ103 aggreg: qHTS Multiplex Assay to Identify Dual Action Probes in a Cell Model of Huntington: Aggregate Formation (GFP); PC12 HttQ103-GFP aggregates, Acumen cytometry, 40 h; Potency, µM (titrated, usually from 46.1 µM), without a hit: at the top dose activity change, negative = inhibition, most hits filed as inhibitors; 220,000 compounds, 1.1% hits; further: on the % scale 0 is the no-effect control and ±100 the full control effect; nearly all actives have a fitted effect of over 60% in size
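Multiplexed with ATP-based cell death, this channel scores GFP aggregates in PC12 cells expressing inducible HTTex1-Q103-GFP. Induction used 100 nM tebufenozide; compounds were tested in concentration series.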
S2 tox: Viability Counterscreen for Primary qHTS for Inhibitors of ATXN expression; Potency, µM (top dose mostly 56.7 µM), most hits filed as cytotoxic; S2 cells (HEK-293 line with an ATXN2-luciferase reporter) viability, CellTiter-Fluor protease fluorescence, 24 h; 400,000 compounds, 0.49% hits; further: nearly all actives have a fitted effect of over 40% in size
TGFb confirm: qHTS for Inhibitors of TGF-b: Confirmation of Cherry Picks | shares compounds with TGFb inhibitor | HepG2 CAGA-GFP TGF-b reporter, GFP fluorescence, 18 h; cells stimulated with TGF-beta, 500 pg/mL | Potency, µM (series often up to 46.1 µM), inactives show at the top dose activity, negative = inhibition, actives largely listed as inhibitors | 1,600 compounds, 63% hits | AID 720534, 2013; further: on the % scale 0 is the no-effect control and ±100 the full control effect; nearly all actives have a fitted effect of over 65% in size
HepG2 tox-2: qHTS for Inhibitors of TGF-b: Cytotox Counterscreen for Cherry Picks. Potency, µM (series often up to 46.1 µM), inactives show top-dose activity, negative = cytotoxicity, most hits filed as inhibitors. HepG2 CAGA-GFP viability, ATP luminescence, 18 h; cells stimulated with TGF-beta, 500 pg/mL. AID 720535, 2013. shares compounds with TGFb inhibitor. 1,600 compounds, 27% hits; further: on the % scale 0 is the no-effect control and ±100 the full control effect; nearly all actives have a fitted effect of over 70% in size
TGFb CCL64 inh: qHTS for Inhibitors of TGF-b: CCL64 Cells Orthogonal Assay for Cherry Picks. shares compounds with TGFb inhibitor. CCL64 CAGA-GFP reporter, TGF-b stimulated, GFP fluorescence, 18 h. Potency, µM (titrated, usually from 46.1 µM), inactives show top-dose activity, negative = inhibition, actives largely listed as inhibitors. 1,600 compounds, 41% hits. AID 720536, 2013; further: nearly all actives have a fitted effect of over 65% in size
COP TGFb inh: qHTS for Inhibitors of TGF-b: Hit Validation in HepG2 Cells using COP promoter | HepG2 COP-GFP TGF-b reporter, GFP fluorescence, 18 h; cells stimulated by added recombinant TGF-beta | 1,600 compounds, 3% hits | Potency, µM (titrated, usually from 46.1 µM), for the others: at the highest dose activity, negative = inhibition, hits mostly inhibitors | AID 720537, 2013 | shares compounds with TGFb inhibitor; further: nearly all actives have a fitted effect of over 70% in size
Starred values were filed as active, the others as inactive; [ ] = another dose, or the depositor's remark. The call rests on the fitted dose curve; in most records, active means well fitted curve in the direction sought with a large enough effect; inconclusive means small, poorly fitted or top-dose-only effect, or another doubt; inactive means no such curve, though single readings can be large; an effect the other way counts as inactive or inconclusive. Potency means the concentration at half of the fitted maximal effect.

`COc1cc(O)c2c(c1)/C=C/C[C@H](O)[C@H](O)C(=O)CCC[C@H](C)OC2=O` gave HepG2 tox-1 -5%, TGFb inhibitor 2µM*, ATXN2 expr inh 2%, S2 tox inactive, TGFb confirm 8.2µM*, HepG2 tox-2 -12%, TGFb CCL64 inh 7.3µM* and COP TGFb inh inconclusive.
`CCCCN=C[C@]12CCC(O)CC1(O)CCC1[C@@H]2CC[C@]2(C)[C@H](C3C=CC(=O)O3)CCC12O` (stereo partly specified) gave HepG2 tox-1 -68%, TGFb inhibitor 3.5µM*, ATXN2 expr inh inconclusive, S2 tox inactive, TGFb confirm inconclusive, HepG2 tox-2 1.2µM*, TGFb CCL64 inh 1.5µM* and COP TGFb inh 41%.
CC12CCC3C(CCC4(O)CC(O)CCC34C=NO)C1(O)CCC2C1=COC(=O)C1 (stereo unspecified) was read as HepG2 tox-1 -43%, TGFb inhibitor 1µM*, ATXN2 expr inh inconclusive, S2 tox inconclusive, TGFb confirm 12µM*, HepG2 tox-2 1µM*, TGFb CCL64 inh 0.29µM* and COP TGFb inh 57%.
`CCC(C(=O)Nc1ccccc1C(=O)OC)n1nc(C)c2c(C)n(-c3ccc(C)cc3)nc2c1=O` (stereo unspecified) gave HepG2 tox-1 -15% and TGFb inhibitor 11µM*.
`O=C(CCN1CC2CCC(CC2)C1)c1cccs1` gave HepG2 tox-1 -25%, TGFb inhibitor 13µM*, HTT ATP protect 10%[10 µM], ATXN2 expr inh -2%, S2 tox inconclusive, TGFb confirm 2.6µM*, HepG2 tox-2 21µM*, TGFb CCL64 inh 2.9µM* and COP TGFb inh inconclusive.
C[C@]12CC[C@@H]3c4ccc(OC(=O)N(CCCl)CCCl)cc4CC[C@H]3[C@@H]1CC[C@@H]2OP(=O)(O)O was read as ATXN2 expr inh 13% and S2 tox inconclusive.
`CCN1CCN(C(=O)Cc2c(C)n(C(=O)c3ccc(Cl)cc3)c3ccc(OC)cc23)CC1` gave HepG2 tox-1 -22%, TGFb inhibitor -17%, HTT ATP protect -13%[10 µM], ATXN2 expr inh -13%, HttQ103 aggreg -9% and S2 tox inconclusive.
`CC(=O)OCC12CC(OC(=O)CC(C)C)C(C)=CC1OC1C(O)C(OC(C)=O)C2(C)C12CO2` (stereo unspecified) gave HepG2 tox-1 -1%, TGFb inhibitor -117%, ATXN2 expr inh -71%, S2 tox inconclusive, TGFb confirm 0.01µM*, TGFb CCL64 inh 0.0052µM* and COP TGFb inh 11%.
c1ccc(C2CO2)cc1 (stereo unspecified) was read as HTT ATP protect 2%.
`Cc1c(C=O)c2ccccc2n1Cc1ccc(F)cc1` gave HepG2 tox-1 -31%, TGFb inhibitor 5.6µM*, ATXN2 expr inh -10%, S2 tox inactive, TGFb confirm 1.3µM*, HepG2 tox-2 1.6µM*, TGFb CCL64 inh 10% and COP TGFb inh -4%.
`C=C(C)[C@@]12OC3(c4ccccc4)O[C@@H]1C1[C@@H]4O[C@]4(CO)[C@@H](O)[C@]4(O)C(=O)C(C)=C[C@H]4[C@@]1(O3)[C@H](C)[C@H]2OC(=O)/C=C/C=C/c1ccccc1` (stereo partly specified) gave HepG2 tox-1 -87%, TGFb inhibitor -98%, ATXN2 expr inh -10%, S2 tox inconclusive, TGFb confirm inconclusive, HepG2 tox-2 inconclusive, TGFb CCL64 inh inconclusive and COP TGFb inh -6%.
COC(=O)C1=C(c2ccc(OC(F)(F)F)cc2)C[C@@H]2CC[C@H]1N2C(=O)N1CCC(C)CC1 was read as HepG2 tox-1 3%, TGFb inhibitor 6.3µM*, ATXN2 expr inh inconclusive, S2 tox 28µM*, TGFb confirm 16µM*, HepG2 tox-2 inconclusive, TGFb CCL64 inh inconclusive and COP TGFb inh 50%.
`CN(C(=O)Oc1ccc([N+](=O)[O-])cc1)c1ccccc1` gave HepG2 tox-1 24%, TGFb inhibitor -3%, HTT ATP protect 12%[0.074 µM], ATXN2 expr inh 5%, HttQ103 aggreg -8% and S2 tox inactive.
`COc1ccc(C[C@H]2NC[C@H](O)[C@H]2OC(C)=O)cc1` gave HepG2 tox-1 -20%, TGFb inhibitor 0.22µM*, HTT ATP protect -170%, ATXN2 expr inh 0.1µM*, S2 tox inconclusive, TGFb confirm 0.073µM*, HepG2 tox-2 0.65µM*, TGFb CCL64 inh 0.1µM* and COP TGFb inh -1%.
